Assay results published in PubChem BioAssay AID493168 (National Center for Advancing Translational Sciences (NCATS), 2011).
Inconclusive results are not listed. Values without a mark were called inactive. Activity calls are given as the source filed them. Calls follow the shape of the dose curve; as a rule, active = well fitted inhibition curve with a large enough effect; inconclusive = small, poorly fitted or top-dose-only effect, or effect the other way; inactive = flat fitted curve, though single readings scatter.

biological target: Ubiquitin carboxyl-terminal hydrolase 2 (Homo sapiens) (UniProt O75604); test: Confirmation Assay for Inhibitors of Ubiquitin-specific Protease USP2a Using CHOP2 as the Reporter; details: USP2 core, Ub-CHOP2 coupled reporter fluorescence; series mostly up to 38.3 µM; activity change, negative = inhibition: at the top concentration; also: nearly all actives have a fitted effect of over 55% in size;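 as to activity change, negative = inhibition: plate controls were DMSO wells for no effect and full inhibition by NEM control for full effect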
In short: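 Ub-CHOP2 cleavage coupled to reporter activation was read by fluorescence after 60 min at RT, with 25 nM final Ub-CHOP2 and substrate. Enzyme (10 nM final USP2 core) first sat 30 min with compound; data were normalized to NEM and fitted to concentration-response curves.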
Potency is read from the fitted curve at half-maximal effect.

Sequence of Ubiquitin carboxyl-terminal hydrolase 2 (Homo sapiens) (O75604 whole entry, looked up): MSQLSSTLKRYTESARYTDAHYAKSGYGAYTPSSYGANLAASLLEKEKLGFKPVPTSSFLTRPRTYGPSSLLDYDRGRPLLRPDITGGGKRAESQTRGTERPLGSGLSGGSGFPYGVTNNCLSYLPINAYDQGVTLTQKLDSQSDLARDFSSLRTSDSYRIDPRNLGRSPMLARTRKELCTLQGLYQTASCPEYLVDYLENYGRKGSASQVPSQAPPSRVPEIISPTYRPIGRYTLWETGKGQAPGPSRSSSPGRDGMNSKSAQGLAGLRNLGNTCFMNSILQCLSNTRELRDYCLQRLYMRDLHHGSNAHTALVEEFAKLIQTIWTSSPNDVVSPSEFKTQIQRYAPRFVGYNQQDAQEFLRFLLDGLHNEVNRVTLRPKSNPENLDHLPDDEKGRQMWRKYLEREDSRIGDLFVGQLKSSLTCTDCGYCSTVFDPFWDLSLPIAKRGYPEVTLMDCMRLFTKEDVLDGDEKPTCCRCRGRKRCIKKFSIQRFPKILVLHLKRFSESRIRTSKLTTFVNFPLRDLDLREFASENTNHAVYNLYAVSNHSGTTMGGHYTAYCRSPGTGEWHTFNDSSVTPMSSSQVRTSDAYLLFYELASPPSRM

Row | Compound | activity change, negative = inhibition [%] | Potency
1 | CCC1=[N+](CC(=O)c2ccc(Br)cc2)CCn2c(C)ccc21 | 3.43 | 
2 | O=C(NN1C(=O)/C(=C/C=C/c2ccco2)SC1=S)c1ccncc1 |  | 13.1 µM (active)
3 | COc1ccc(C2CC(=O)N3CN(c4ccccc4F)CSC3=C2C#N)cc1OC (configuration not stated) | -2.34 | 
4 | COc1cccc(NC(=O)c2ccccc2-c2nc(-c3cccc(C)c3)no2)c1 | 1.17 | 
5 | COc1ccc(-n2c(O)c(/C=N/n3cnnc3)c3ccccc3c2=O)cc1 | 3.94 | 
6 | CC(=O)c1ccc(Nc2ncnc3c2oc2ccccc23)cc1 | 6.35 | 
7 | O=C(O)/C=C/c1ccc(S(=O)(=O)Nc2ccccc2C(=O)Nc2ccc(F)cc2)cc1 | 1.87 | 
8 | Cc1ccc(CN2C(=O)N/C(=C\c3cccn3-c3cccc(C(=O)O)c3)C2=O)cc1 | 1.47 | 
9 | CNC(=O)NC(=O)CSc1ccc(NC(C)=O)cc1 | -4.02 | 
10 | CC(=O)C1=C(O)C(=O)N(c2nnn(C)n2)C1c1cccs1 (configuration not stated) | -0.108 | 
11 | O=C(NCCC1=CCCCC1)C1CCCN(S(=O)(=O)c2cnc[nH]2)C1 (configuration not stated) | 4.26 | 
12 | Cc1cc(NC(=O)c2cccc(S(=O)(=O)N(C)C)c2)n(-c2ccccn2)n1 | -1.59 | 
13 | CCOc1cc(N2CCOCC2)c(OCC)cc1NC(=O)Cc1cn2ccsc2n1 | -2.39 | 
14 | CC(C)c1ccc(Nc2nnc(SCC(=O)c3nnc(-c4ccccc4)o3)s2)cc1 |  | 6.56 µM (active)
15 | c1ccc(-c2nc3nc4ccccc4nc3n2Cc2ccco2)cc1 | 5.83 | 
16 | CCc1sc(/C=C(/C#N)C(N)=S)cc1[N+](=O)[O-] | -3.59 | 
17 | CC(C)C(C(=O)O)N1C(=O)/C(=C/C=C/c2ccco2)SC1=S (configuration not stated) |  | 6.56 µM (active)
